# Laboratory results from PubChem BioAssay (EPA / NIEHS).
# Active and inactive are the calls of the source. Rule for the calls: active = hit-call score of the fitted dose curve at least 0.9, where 1 is the maximum; inactive = score below 0.9.
# Test: CEETOX_H295R_TESTO: CeeTox H295R High-throughput Steroidogenesis Assay for Testosterone (TESTO) (AID 2283457);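 for AC50: cells exposed to chemicals for 48 h before medium collection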
# Settings: actives raise or lower the signal
# Outline: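 Steroidogenesis in H295R cells following OECD 456 with minor changes; 48 h exposure. Medium testosterone by HPLC-MS/MS, DMSO as baseline, with MTT viability run in parallel.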
Structure (SMILES),outcome,AC50
Nc1cc([N+](=O)[O-])ccc1Cl,inactive,
O=C(O)C[C@H](O)C[C@H](O)/C=C/c1c(C2CC2)nc2ccccc2c1-c1ccc(F)cc1,,0.0871 µM (active)
O=c1cc(-c2ccccc2)oc2cc(O)cc(O)c12,,5.61 µM (active)
COc1cc2ncnc(Nc3cccc(Cl)c3)c2cc1OC,inactive,
CC1(C)[C@H](C(=O)OCc2cccc(Oc3ccccc3)c2)[C@@H]1C=C(Cl)Cl,inactive,
C=CC(C)(C)O,inactive,
